Among the data in PubChem BioAssay AID1220 (Sanford-Burnham Center for Chemical Genomics, 2008) are inhibition values, retold here.

The campaign covered roughly 190,000 compounds. About 1,300 (0.68%) were called active. What follows is part of a selection rich in actives, with near analogues and random picks from the rest. A number with no mark means an inactive call. No stated cut-off is given here; in the data, active means inhibition above about 50%; inactive means the rest.

Mannose-6-phosphate isomerase (Homo sapiens), sequence (P34949 whole entry, looked up): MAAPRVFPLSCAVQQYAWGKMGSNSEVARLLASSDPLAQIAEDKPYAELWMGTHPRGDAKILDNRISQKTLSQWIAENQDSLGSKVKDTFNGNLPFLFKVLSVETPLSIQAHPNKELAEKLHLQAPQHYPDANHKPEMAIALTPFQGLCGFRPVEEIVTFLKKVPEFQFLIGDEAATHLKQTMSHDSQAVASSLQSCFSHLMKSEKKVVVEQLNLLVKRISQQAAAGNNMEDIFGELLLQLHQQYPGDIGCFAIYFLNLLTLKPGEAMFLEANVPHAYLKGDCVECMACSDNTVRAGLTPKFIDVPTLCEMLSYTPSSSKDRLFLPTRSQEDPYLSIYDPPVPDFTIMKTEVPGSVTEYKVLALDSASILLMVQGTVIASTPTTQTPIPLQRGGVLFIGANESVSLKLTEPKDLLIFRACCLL

This test concerns the target Mannose-6-phosphate isomerase (Homo sapiens) (UniProt P34949). Put plainly: MPI inhibition at elevated mannose 6-phosphate – biochemical, fluorescence intensity, high mannose 6-phosphate, primary screen (AID 1220). The settings on record: recombinant PMI enzyme, coupled fluorescence intensity; at 20 µM; stronger effect = higher value.
What is called inhibition is the relative decrease from the control value, in per cent. Consider `O=C(c1ccc(N2CCOCC2)cc1[N+](=O)[O-])N1CCOCC1`, for which the inhibition is 7.3%.

Turning to `COC(=O)CCSc1cc(NCCOC(C)=O)c([N+](=O)[O-])c2nonc12`, the inhibition was 43.1%.

`COc1ccc(C=C2C(=O)c3ccccc3C2=O)cc1O`: the inhibition was 60.8% (active).

As to `O=C(Oc1cccc2cccnc12)c1cccc([N+](=O)[O-])c1`, the inhibition was 44.3%.

Regarding `CCCCNC(=S)Nc1ccccc1F`, the inhibition was 59% (active).

`COc1ccc(N2CCN(c3ccc(C(N)=O)cc3[N+](=O)[O-])CC2)cc1`: the inhibition was 16.5%.

Take `CC(/C=N/NC(=O)c1cc(-c2ccc(Cl)cc2)nc2ccccc12)=C\c1ccco1`: the inhibition was 11.8%.

On to `O=C(NCc1ccccc1)C1=C[C@@H](c2csc3ccccc23)C[C@@H](OCc2ccc(CO)cc2)O1`, for which the inhibition is 44.5%.

Turning to `COc1cc2c(cc1NCc1ccc3c(c1)OCO3)oc1ccccc12`, the inhibition is 32.3%.

As for `CC1=CC(C)(C)Nc2ccc(C)cc21`, the inhibition is 40.8%.

For the compound `NC(=O)C1=C[C@H](c2ccc(Br)cc2)C[C@H](OCc2ccc(CO)cc2)O1`, the inhibition was 51% (active).

`COc1ccc2c(c1)CC/C(=C/c1ccco1)C2=O`: the inhibition was 57.4% (active).

As to `CC(=O)Nc1ccc(N(C(=O)CNC(=O)c2ccco2)C(C(=O)NCc2ccco2)c2ccccc2F)cc1` (configuration not stated), the inhibition was 60.4% (active).

For `Cc1ccc(C2CC(=O)N3CN(c4ccc(Br)cc4)CSC3=C2C#N)o1` (configuration not stated), the inhibition was -40.7%.

Turning to `COCCN1C(=O)/C(=C/c2ccc(OCc3ccc(C(=O)O)cc3)c(OC)c2)SC1=Nc1ccccc1`, the inhibition is 5.1%.

On to `CCSc1nc2sc3c(c2c(=O)n1C1CCCCC1)CCN(C)C3`, for which the inhibition is -33.5%.

On to `C(=N\Nc1nc(N2CCCCCC2)nc(N2CCCCCC2)n1)/c1ccccc1`, for which the inhibition was 23.1%.

With `CC1CCN(CCOCCOc2ccc(Cl)cc2Br)CC1`, the inhibition was -7.9%.

On to `COCCNC(=O)Cn1c(=O)n(CCCCCC(=O)NCc2ccc3c(c2)OCO3)c(=O)c2sccc21`, for which the inhibition is -13.4%.

Turning to `C#CCOCCOCCOCCNc1nc(N2CCN(C(=O)[C@H](CCC(=O)O)n3cc(C(N)Cc4ccc(O)cc4)nn3)CC2)nc(N2CCN(C(=O)[C@H](CCC(=O)O)n3cc(C(N)[C@H](C)CC)nn3)CC2)n1` (some centres not stated), the inhibition was -33.1%.

For `Nc1cc2c(cc1[N+](=O)[O-])OCO2`, the inhibition was 52.9% (active).

As for `Cc1ccc2cccc(OCC(=O)N3CC(C)CC(C)C3)c2n1` (configuration not stated), the inhibition is 26.7%.

With `Oc1c(C=Nc2cccc3cccnc23)sc2ccccc12`, the inhibition is -3.1%.

Turning to `CCN(CC)C1=CC2=CC(=C(C#N)C#N)CCC2CC1` (configuration not stated), the inhibition was 50.6% (active).

With `CCOc1ccccc1/C=N/NC(=O)c1cccc(S(=O)(=O)N(CC)CC)c1`, the inhibition was 5.1%.

Regarding `COCCOC(=O)/C(=C/c1ccc(OC(=O)c2ccccc2)cc1)C(C)=O`, the inhibition was 0.4%.

With `O=C(COC(=O)/C=C/c1ccccc1[N+](=O)[O-])NCC(F)(F)F`, the inhibition is -8.8%.

Turning to `CCOc1ccc(C(=O)N[C@H](C(=O)Nc2cccc(S(=O)(=O)N3CCCCC3)c2)C(C)C)cc1`, the inhibition is 57.6% (active).

For `CCOc1ccc(C(NC(=O)/C=C/c2ccco2)c2ccc(OC)c(OC)c2)cc1` (configuration not stated), the inhibition was 10.3%.

Regarding `COC(=O)C1Sc2[nH]c(=O)sc2C(c2ccc(Cl)cc2)C1C(=O)OC` (configuration not stated), the inhibition was 34.7%.

For the compound `CC(=O)N(C)C1=C(O)c2ccccc2C(=O)C1=O`, the inhibition is 19.6%.

Consider `COc1cccc(OC)c1C(=O)NC(=S)Nc1ccc2oc(=O)ccc2c1`, for which the inhibition is 10.5%.

On to `O=C(Cc1c(F)cccc1Cl)NC1=NCCS1`, for which the inhibition was 9.7%.

As to `CC1(C)Oc2ccc3ccc(=O)oc3c2/C(=C/Nc2ccc(O)cc2)C1=O`, the inhibition is 14.8%.

As for `CNCc1ccccc1Sc1cccc(O)c1`, the inhibition was -1.7%.

`N#Cc1cc([N+](=O)[O-])ccc1N1CCN(c2ccccc2O)CC1`: the inhibition is 10.8%.

As for `Cn1cc(/C=N\O)nc2c(=O)n(-c3ccccc3)c(=O)nc1-2`, the inhibition is 56.5% (active).

With `CC1=C(C(=O)N2CCOCC2)C(c2cccc(C)c2)NC(=S)N1` (configuration not stated), the inhibition is -12.7%.

For `CC(=O)OCCCNc1cc(Sc2ccc(Cl)cc2)c2nonc2c1[N+](=O)[O-]`, the inhibition was 56.3% (active).

`Cc1nnc(Sc2nc3c(c(=O)n(C)c(=O)n3C)n2Cc2ccc(Cl)cc2)s1`: the inhibition is 7.9%.

As to `COC(=O)C/C=C/[C@@H](C)[C@@H](/C=N/OCC[C@@H]1C=C[C@H](OC(C)=O)[C@@H](COC(C)=O)O1)NS(=O)(=O)c1ccc(C)cc1`, the inhibition is -6.1%.

As to `Cc1ccccc1C(=O)NC(=S)Nc1ccc(S(=O)(=O)N2CCOCC2)cc1`, the inhibition is 3.6%.

Regarding `CCOC(=O)c1c(C)oc2ccc(O)cc12`, the inhibition was 2.8%.

Take `CC(=O)OCCNc1cc(SCc2ccco2)c2nonc2c1[N+](=O)[O-]`: the inhibition was 45.7%.

As to `CCCCOc1ccc(Cc2c(COCC)[nH]c(=S)[nH]c2=O)cc1`, the inhibition is -4.9%.

Turning to `COc1ccc2nc(NC(=O)Nc3ccccc3)sc2c1`, the inhibition is 15.5%.

Take `CCOC(=O)/C(=C/c1c(C)n(C)c2ccc([N+](=O)[O-])cc12)C(C)=O`: the inhibition was 2.1%.

For `Oc1[nH]c2ccccc2c1C=Nc1ccc2c(c1)OCO2`, the inhibition was 8.6%.

Consider `Cc1nn(-c2ccccc2)c2[nH]c(=O)c(CNCCN3CCOCC3)cc12`, for which the inhibition was 4.3%.

With `COc1ccccc1OCc1ccc(C(=O)OCC2CCCO2)o1` (configuration not stated), the inhibition was -2%.

Regarding `COc1ccc(N2C(N)=C(C#N)C(c3ccsc3)C3=C2CCCC3=O)c(OC)c1` (configuration not stated), the inhibition is 62% (active).

`Cc1cc(Cl)ccc1OCCCC(=O)N1CCCCC1`: the inhibition is -5.5%.

In the case of `Cc1occc1C(=O)NNC(=S)NCc1ccc(Cl)cc1`, the inhibition was -4.2%.

`N#Cc1c(N)n(CCNC(=O)c2ccc(Cl)cc2)c2nc3ccccc3nc12`: the inhibition is 16.9%.

For the compound `CCc1nc2c(sc3nc4c(cc32)COC(C)(C)C4)c(=O)n1CCN(CC)CC`, the inhibition is 3.8%.

For the compound `Cc1ccc(C)n1-c1ccncc1`, the inhibition is 3.1%.

With `COc1ccc(C(=O)N2CCN(Cc3cc(OC)c(O)c(OC)c3)CC2)cc1OC`, the inhibition was 61.1% (active).

Turning to `COc1ccc(/C(N)=N/OC(=O)COc2ccccc2Cl)cc1`, the inhibition is 6.3%.

Turning to `O=C(NC(=S)Nc1cccc2cccnc12)c1ccccc1`, the inhibition is 10%.

`COc1ccc(CN2C(=O)Cc3c2nc(N)c2c(N)nc(N4CCCCC4)c(C#N)c32)cc1`: the inhibition was 37.8%.

Turning to `CCCCNC(=O)c1ccc(CNS(=O)(=O)c2ccc(Br)cc2)cc1`, the inhibition was 4.4%.

As for `Cc1ccc2nc(N3CCCCC3)c(C=O)c(=O)n2c1`, the inhibition was -6.8%.

As for `COc1cc(NC2=CC(=O)CC(C)(C)C2)cc(OC)c1OC`, the inhibition was 9.2%.

For `CCOC(=O)N1CCN(C(=O)CS(=O)(=O)c2cn(Cc3ccccc3Cl)c3ccccc23)CC1`, the inhibition was 3.6%.

Turning to `CCN(Cc1ccncc1)S(=O)(=O)c1ccc(C(C)=O)cc1`, the inhibition is -13.6%.

Turning to `Cc1ccc(Sc2cnc(N)nc2C)cc1`, the inhibition is 3.4%.

With `COc1ccc(OC)c(-c2c3cc(O)c(=O)cc-3oc3cc(O)c(O)cc23)c1`, the inhibition is 55.4% (active).

`O=C(/C(=N/N=C/c1ccc(O)c(O)c1O)c1ccccc1)c1ccccc1`: the inhibition was 30.5%.

In the case of `Cc1ccc(S(=O)(=O)N2CCC(C(=O)NCCCN3CCCCCC3)CC2)cc1`, the inhibition is -3.9%.

As to `S=C(c1ccc(-c2ccc(Cl)c(Cl)c2)o1)N1CCOCC1`, the inhibition was -7.4%.

On to `Cc1cccc(C)c1N=Cc1c(C(F)(F)F)[nH][nH]c1=O`, for which the inhibition was 0.2%.

For `CCOC(=O)c1ccc(CC(=O)c2ccc(O)cc2O)o1`, the inhibition is -31.2%.

As for `c1csc(C2Nc3cccc4cccc(c34)N2)c1`, the inhibition is 11.7%.

`CCOC(=O)N1CCC(c2nc(C)sc2C(=O)O)CC1`: the inhibition is 1.2%.

For `CCN(CC)S(=O)(=O)c1cccc(C(=O)N/N=C/c2cccc(O)c2O)c1`, the inhibition is 53.1% (active).

Take `COC(=O)c1[nH]c2ccccc2c1NC(=O)CNC1CCCCC1`: the inhibition is 11.8%.

Take `O=C(Cc1ccccc1F)NCC(c1ccco1)N1CCCCC1` (configuration not stated): the inhibition is -5.8%.

With `CCn1c(SCC(=O)N/N=C/C=C\c2ccccc2[N+](=O)[O-])nc2ccccc21`, the inhibition was 6.4%.

As for `CN(C)/C=N/c1nc(-c2ccc3c(c2)OCO3)cs1`, the inhibition is 7.4%.

Consider `O=C1C(=C(O)c2ccccc2)C(=O)c2ccccc21`, for which the inhibition was -47.9%.

As for `CC1(C)CC(=O)C2=C(C1)OC(N)=C(C#N)C21CCN(C(=O)OCc2ccccc2)CC1`, the inhibition was 4.4%.

On to `Cc1c(NC(=O)Oc2ccccc2)sc(=S)n1C`, for which the inhibition is -4.6%.

`COc1ccccc1-c1coc2cc(OC(=O)/C=C/c3ccccc3)ccc2c1=O`: the inhibition is 57.1% (active).

As to `O=C(c1ccccc1F)N1CCN(c2ccc([N+](=O)[O-])c3ncccc23)CC1`, the inhibition is 38.3%.

On to `CNC(=S)N1N=C(c2ccccc2)CC1c1ccccc1Cl` (configuration not stated), for which the inhibition is 1%.

As to `Cc1ccc(OCCOc2cccc3ccc(C)nc23)c([N+](=O)[O-])c1`, the inhibition is 55% (active).

For the compound `CCCCN(CC)CCNC(=O)CCC(=O)Nc1ccc2nc(N3CCN(C)CC3)cc(C)c2c1`, the inhibition was 58.2% (active).

For the compound `COc1ccc(C2CC(c3ccc(OC)cc3)n3nc(N)nc3N2)cc1` (configuration not stated), the inhibition is 10.5%.

`CCOc1ccc(NC(=O)c2ccc(-n3cccn3)nc2)cc1`: the inhibition was 2.9%.

For `Brc1ccc(-c2noc(COc3ccc4c(c3)CCC4)n2)o1`, the inhibition is 14%.

For the compound `S=C(NCCN1CCOCC1)N/N=C/c1ccccc1`, the inhibition was 3.7%.

Take `COc1ccccc1NC(=O)CN1CCN(c2ccccn2)CC1`: the inhibition was -9%.

For `CCOC(=O)N1CCN(C(=O)C2CCN(CC3CCCCC3)CC2)CC1`, the inhibition was -10.5%.

Regarding `Cn1c(/C(C#N)=C/c2cccc(O)c2)nc2ccccc21`, the inhibition was 6.4%.

Regarding `COCCN=c1scc(-c2cc(OC)c(OC)c(OC)c2)n1/N=C/c1c(C)[nH]c2ccccc12`, the inhibition is 13.7%.

With `c1cncc(-c2nn[nH]n2)c1`, the inhibition was -12.1%.

`Cc1noc(C(=O)Nc2ccccc2C(F)(F)F)c1Cl`: the inhibition was 59.4% (active).
